Source: PubChem
Hits are enriched below; roughly 10% of the tested compounds scored in any of these assays.
ELG1 repair inh – blocks ELG1-dependent DNA repair in HEK293T cells; HEK293T ELG1-luciferase reporter, luminescence, 16 h; DNA damage induced by 5-fluorouridine; Potency, µM (highest dose often 46.1 µM), for inactives: top-dose activity change, negative = inhibition, actives largely listed as inhibitors; 330,000 compounds, 2.3% hits; AID 504467; note: % is set by controls: 0 for no effect and ±100 for the full control effect; nearly all actives have a fitted effect of over 55% in size
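DMSO vehicle served as the neutral condition. Each well held 2,000 cells given 5-fluorouridine plus compound; after 16 hr at 37 °C/5% CO2, ONE-Glo was added and luciferase measured 30 min later.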
Gal4-VP16 FLuc – counter-screen for ROR gamma inhibitors: Gal4-VP16 reporter; 310,000 compounds, 3.5% hits; Potency, µM (doses to about 53.6 µM), without a hit: at the top dose activity, negative = inhibition, hits mostly inhibitors; AID 2546; Drosophila S2 Gal4-VP16 UAS-luciferase, luminescence, 20 h;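 note: Gal4-VP16 expression switched on by copper sulfate through the metallothionein promoter; % is set by controls: 0 for no effect and ±100 for the full control effect; nearly all actives have a fitted effect of over 50% in size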
SW480 rereplic – induces DNA re-replication in SW480 colon adenocarcinoma cells; SW480 DNA re-replication, Hoechst DNA content imaging, 48 h; Potency, µM (series often up to 46.1 µM), for inactives: at the highest dose re-replication activation, hits mostly activators; 340,000 compounds, 1.8% hits; AID 624297; note: % of control where 0% means no effect; nearly all actives have a fitted effect of over 55% in size
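Cells (250 per well) received 23 nL compound or DMSO by pin tool and were kept 48 hr at 37 C, 5% CO2. Nuclei were then stained with Hoechst for 40 min and scanned for DNA content.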
RORg inh – blocks mouse ROR gamma transcriptional activity. AID 2551. Drosophila S2 Gal4-RORgamma UAS-luciferase reporter, 20 h. 310,000 compounds, 5.4% hits. Potency, µM (series often up to 53.6 µM), for the others: top-dose activity change, negative = inhibition, actives largely listed as inhibitors; note: % is set by controls: 0 for no effect and ±100 for the full control effect; nearly all actives have a fitted effect of over 60% in size
Target sequence (P51450 whole entry, looked up, the tested form may be a part): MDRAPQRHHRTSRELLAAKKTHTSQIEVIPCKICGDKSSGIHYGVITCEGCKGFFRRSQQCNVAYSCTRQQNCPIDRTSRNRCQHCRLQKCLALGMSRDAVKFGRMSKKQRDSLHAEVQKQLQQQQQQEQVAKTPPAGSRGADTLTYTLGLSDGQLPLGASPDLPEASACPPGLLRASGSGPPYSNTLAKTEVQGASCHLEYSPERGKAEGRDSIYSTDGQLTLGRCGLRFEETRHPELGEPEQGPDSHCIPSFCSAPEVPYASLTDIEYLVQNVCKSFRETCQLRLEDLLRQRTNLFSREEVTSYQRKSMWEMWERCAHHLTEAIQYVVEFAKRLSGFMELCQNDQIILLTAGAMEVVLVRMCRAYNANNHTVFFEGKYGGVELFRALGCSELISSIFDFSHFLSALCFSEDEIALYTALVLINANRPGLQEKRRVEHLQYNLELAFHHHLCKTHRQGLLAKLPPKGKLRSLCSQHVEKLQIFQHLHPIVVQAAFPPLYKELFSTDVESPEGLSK
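Stable Schneider cell line, Gal4 DNA-binding domain fused to ROR gamma, UAS-luciferase. Cmpd 1 hr RT → CuSO4 700 uM final → 20 hr RT → luciferase reagent 10 min → luminescence.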
MCF10A rerep – DNA re-replication induction in MCF 10a cells | MCF 10A DNA re-replication, Hoechst nuclear intensity, 48 h | Potency, µM (top dose mostly 46.1 µM), for inactives: top-dose activity, positive = re-replication, actives largely listed as activators | 350,000 compounds, 2.9% hits; note: % of control where 0% means no effect; nearly all actives have a fitted effect of over 50% in size
* marks the source's active call; other numbers are inactive results; ? = inconclusive; / = no result given; ! = repeats disagree; [ ] = remark or other dose. Calls come from the whole dose curve; as a rule, active = well fitted curve in the direction sought with a large enough effect; inconclusive = small, poorly fitted or top-dose-only effect, or another doubt; inactive = no such curve, though single readings can be large; an effect the other way counts as inactive or inconclusive. Potency is the fitted concentration of half-maximal effect.

SMILES | ELG1 repair inh | Gal4-VP16 FLuc | SW480 rereplic | RORg inh | MCF10A rerep
COc1ccc(N2CCN(C(=O)CCS(=O)(=O)c3ccc4c(c3)NC(=O)C(C)S4)CC2)cc1 (centres undefined) | -10% | -1% | -13% | ? | 1%
COc1ccccc1/C=N/NC(=O)C(=O)Nc1ccccc1OC(F)(F)C(F)F | -1% | 1% | -7% | -5% | ?
CC(C)CC1(C(=O)NCc2cc(F)cc(C(F)(F)F)c2)C=CCN1C(=O)c1ccccc1 (centres undefined) | -11% | -13% | 8% | 1% | 1.5µM*
CCCCn1c(SCC(=O)NCc2ccco2)nc2ccc(N3CCOCC3)cc2c1=O | -28% | 18µM* | 1% | 6.3µM* | ?
COc1ccc(C(=O)O/N=C(\N)c2ccccc2)c(OC)c1 | ? | 8.9µM* | ? | 4.5µM* | 2%
Cc1ccc2nc3c(c(N)c2c1)CCN3c1ccccc1 | 11% | 17% | 3% | 13% | 15%
COc1ccc(-n2c(SCC(=O)C(C)(C)C)nc3c(sc(=S)n3-c3ccccc3)c2=O)c(OC)c1 | ? | ? | -3% | -45% | -9%
CCOC(=O)N1CCN(c2ccnc3cc(Cl)ccc23)CC1 | -12% | -11% | 17% | -13% | ?
CCc1ccc(CN2C(=O)c3ccccc3C2C(=O)NC(C)CC)cc1 (centres undefined) | ? | 4% | -3% | 29% | 9%
Cc1cc(N2CCN(S(=O)(=O)c3ccc(Cl)cc3)CC2)c2ccccc2n1 | 23µM* | ? | -8% | -43% | -6%
CN(C)/C=N/C(=S)Nc1ccc(Cl)c(Cl)c1 | ? | 3.2µM* | 4% | 1.8µM* | 9%
CC(=O)Oc1ccc2oc(/C=C/N(C)C)c([N+](=O)[O-])c2c1 | ? | -4% | -7% | -17% | -2%
COc1cccc(C=NNC(=S)NN=Cc2cccc(OC)c2OC)c1OC | / | / | -4% | / | 18µM*
COc1ccc(C(=O)OC(C)CN2CCOCC2)cc1 (centres undefined) | ? | 26% | -16% | 13% | -4%
O=C(NCc1n[nH]c(=S)n1-c1ccc(Cl)c(Cl)c1)c1cccs1 | 7% | 6% | -10% | 16µM* | -12%
CS(=O)(=O)c1ccc(Sc2nc3ccccc3[nH]2)c([N+](=O)[O-])c1 | 0% | ? | 28% | ? | -186%[0.0737 µM]
CC(C)N(Cc1ccccc1)C(=S)NC(=O)C1(C)CC1(Cl)Cl (centres undefined) | -19% | 2.5µM* | -1% | 0.56µM* | 2%
COc1ccc(CC(=O)Nc2cccc(S(=O)(=O)N3CCCCCC3)c2)cc1OC | -20% | 11µM* | 5% | -25% | -2%
COc1ccc(-c2cc(-c3ccc(OC)cc3)[nH]n2)cc1 | ? | 2µM* | 5% | 1.3µM* | ?
Cc1ccc(N(CC(=O)NCc2ccccn2)S(=O)(=O)c2ccccc2)cc1C | 9% | 7% | 0% | 44% | 6%
O=C(CSc1nnnn1C1CCCCC1)Nc1nc2c(s1)CCCC2 | / | 8% | -1% | -37% | 39%
Cc1cc(NC(=O)CSc2nc(C(C)(C)C)nc3ccccc23)no1 | 2% | 2% | ? | -7% | ?
CC1Cc2ccccc2N1C(=O)Cn1cnc2ccccc21 (centres undefined) | ? | ? | -2% | -6% | 7%
Cc1cccc(OCc2nc(-c3ccccn3)n[nH]2)c1 | / | 2.8µM* | ? | 1.6µM* | 28%
Cc1[nH]n(-c2ccccc2)c(=O)c1N=Nc1ccc(C(=O)O)cc1 | ? | 15% | -11% | 31% | 0%
COc1cc(/C=C/C(=O)N(C)CC(=O)Nc2ccccc2Br)cc2c1OCCO2 | -2% | / | -15% | / | -7%
COc1ccc(/C=N/N2C(=O)CSC2=S)cc1 | / | 3% | -2% | 16µM* | -5%
CCOC(=O)C1=C(N)n2c(s/c(=C\c3ccco3)c2=O)=C(C(=O)OCC)C1c1ccco1 (centres undefined) | -19% | 4% | ? | -32% | 5.8µM*
COc1ccc(NC(=O)C2CCCN2S(=O)(=O)c2cccc3nsnc23)c(OC)c1 (centres undefined) | 3% | 3% | ? | -40% | -1%
CC(=O)Nc1nnc(C2=COCCO2)o1 | 2% | 0% | -1% | 2% | 12%
